Measured values published in PubChem BioAssay AID1159580 (chemical genetic matrix, 2015).
Among all 5,500 compounds or so, about 2,000 (36%) were called active. Roughly 18% stayed inconclusive and do not appear here. No stated cut-off is given here; in the data, active means normalized growth mostly below about 0.91 (no sharp cut-off); inconclusive means no clear call, values can overlap the other calls; inactive means mostly above about 0.92. The list shows a part of the results.

Assay: chemical genetic growth profiling, strain panel (AID 1159580);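 further: tested at 20 µM; growth read once vehicle control cultures reached saturation at 30 °C; 1 = growth at the plate median or of vehicle wells; lower values mean less growth of the strain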
Conditions: growth OD
[1] = S. cerevisiae deletion strains, locus YGR078C, strain PAC10, hits give low values
[2] = S. cerevisiae deletion strains, locus YJR075W, strain HOC1, hits give low values
[3] = S. cerevisiae deletion strains, locus YMR263W, strain SAP30, hits give low values
[4] = S. cerevisiae deletion strains, locus YNL322C, strain KRE1, hits give low values
[5] = S. cerevisiae deletion strains, locus YPL241C, strain CIN2, hits give low values

Measured: normalized growth

COc1c(Br)cc([N+](=O)[O-])c(OC)c1C(N)=O
inactive: S. cerevisiae deletion strains, locus YBR229C, strain ROT2, hits give low values 1.03 | S. cerevisiae deletion strains, locus YCL061C, strain MRC1, hits give low values 1.01 | S. cerevisiae deletion strains, locus YDL101C, strain DUN1, hits give low values 1.03 | S. cerevisiae deletion strains, locus YDL134C, strain PPH21, hits give low values 1.01 | S. cerevisiae deletion strains, locus YDR150W, strain NUM1, hits give low values 0.986 | S. cerevisiae deletion strains, locus YEL061C, strain CIN8, hits give low values 1.02 | [1] 1.02 | S. cerevisiae deletion strains, locus YHR030C, strain SLT2, hits give low values 1.07 | S. cerevisiae deletion strains, locus YHR087W, strain rtc3, hits give low values 1.01 | S. cerevisiae deletion strains, locus YJL187C, strain SWE1, hits give low values 1 | S. cerevisiae deletion strains, locus YJR043C, strain POL32, hits give low values 1.04 | [2] 1.01 | S. cerevisiae deletion strains, locus YLR039C, strain RIC1, hits give low values 1.02 | S. cerevisiae deletion strains, locus YLR058C, strain SHM2 (second series), hits give low values 1.01 | S. cerevisiae deletion strains, locus YLR085C, strain ARP6, hits give low values 1.02 | S. cerevisiae deletion strains, locus YLR262C, strain YPT6, hits give low values 1.01 | S. cerevisiae deletion strains, locus YML094W, strain GIM5, hits give low values 1 | S. cerevisiae deletion strains, locus YMR219W, strain ESC1, hits give low values 1.03 | [3] 0.946 | S. cerevisiae deletion strains, locus YNL153C, strain GIM3, hits give low values 1.02 | S. cerevisiae deletion strains, locus YNL298W, strain CLA4 (second series), hits give low values 1.01 | [4] 1.02 | S. cerevisiae deletion strains, locus YNR030W, strain Alg12, hits give low values 1.03 | S. cerevisiae deletion strains, locus YPL055C, strain LGE1, hits give low values 0.928 | [5] 1.02 | S. cerevisiae deletion strains, locus YPR135W, strain CTF4, hits give low values 1.1 | S. cerevisiae strains, strain wild type, hits give low values 1.03

CN1C2CCC1CC(OC(=O)c1cc(Cl)cc(Cl)c1)C2 (stereo unspecified)
inactive: S. cerevisiae deletion strains, locus YAL040C, strain CLN3, hits give low values 1 | S. cerevisiae deletion strains, locus YCL061C, strain MRC1 (second series), hits give low values 1 | S. cerevisiae deletion strains, locus YDR363W, strain ESC2, hits give low values 0.99 | S. cerevisiae deletion strains, locus YER002W, strain NOP16, hits give low values 0.997 | [1] 1.01 | [2] 0.997 | [3] 0.999 | S. cerevisiae deletion strains, locus YMR307W, strain GAS1, hits give low values 1 | S. cerevisiae deletion strains, locus YNL175C, strain NOP13, hits give low values 1.01 | S. cerevisiae deletion strains, locus YNL197C, strain WHI3, hits give low values 1.01 | S. cerevisiae deletion strains, locus YNL224C, strain SQS1, hits give low values 1.03 | [4] 0.996 | S. cerevisiae deletion strains, locus YOR083W, strain WHI5 (second series), hits give low values 1.01 | [5] 1
